Source: PubChem BioAssay (National Center for Advancing Translational Sciences (NCATS))
The list is not random: actives were taken first. Their share in the collection is about 3.3%.
IMPase cell inh: IMPase inhibition in cells; CHO-M1 cells, IP1 accumulation, HTRF TR-FRET ratio; inhibition (IP1 accumulation), % at 46.1 µM; 120,000 tested, under 10 active; P97697; active means well fitted curve in the direction sought with a large enough effect in the signal ratio, not every such curve was filed as active; inconclusive means small, poorly fitted or top-dose-only effect, or a change in a side signal; inactive means no such curve, though single readings can be large or run the other way; the % refers to the signal ratio;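 further: cells stimulated with carbachol in lithium chloride buffer; plate controls were DMSO basal wells for no effect and reference inhibitor wells for full effect; higher means more IMPase inhibition seen as more IP1 and lower FRET ratio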
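Carbachol-driven Gq signalling in CHO-M1 cells (2000/well) generates IP1. Compounds that block IMPase raise IP1 and so reduce the FRET signal from Eu-anti-IP1 and d2-IP1 after a 10 min room-temperature lysis.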
ALOX12 inhib: blocks human 12-lipoxygenase activity; Potency, µM (doses to about 57.1 µM), inactives show at the top dose activity change, negative = inhibition, actives largely listed as inhibitors; purified 12-hLO, xylenol orange hydroperoxide absorbance; P18054; actives 0.12% (n = 150,000); AID 1452; further: potency means the concentration at half of the fitted maximal effect; on the % scale 0 is the no-effect control and ±100 the full control effect; nearly all actives have a fitted effect of over 55% in size
Target sequence (P18054 whole entry, looked up): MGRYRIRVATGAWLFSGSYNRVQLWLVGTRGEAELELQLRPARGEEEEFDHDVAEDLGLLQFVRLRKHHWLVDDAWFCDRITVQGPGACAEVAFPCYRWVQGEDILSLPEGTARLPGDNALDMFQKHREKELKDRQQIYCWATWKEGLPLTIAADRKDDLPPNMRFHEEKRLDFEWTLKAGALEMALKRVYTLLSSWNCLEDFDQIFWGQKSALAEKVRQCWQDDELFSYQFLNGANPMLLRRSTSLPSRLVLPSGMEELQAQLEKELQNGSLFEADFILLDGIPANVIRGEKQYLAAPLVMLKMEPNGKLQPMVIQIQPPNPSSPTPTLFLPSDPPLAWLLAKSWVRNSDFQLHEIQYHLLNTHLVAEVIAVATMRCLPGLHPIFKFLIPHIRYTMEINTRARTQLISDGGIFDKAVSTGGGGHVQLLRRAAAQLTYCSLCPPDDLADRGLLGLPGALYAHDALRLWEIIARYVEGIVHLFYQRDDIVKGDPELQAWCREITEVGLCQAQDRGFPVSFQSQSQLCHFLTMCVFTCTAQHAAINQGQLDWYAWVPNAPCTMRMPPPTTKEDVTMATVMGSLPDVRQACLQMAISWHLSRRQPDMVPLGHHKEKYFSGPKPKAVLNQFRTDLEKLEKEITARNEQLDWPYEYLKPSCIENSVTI
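Hydroperoxide formation by human 12-lipoxygenase from 40 uM arachidonic acid was followed colorimetrically via ferric-xylenol orange complex, using the 573/405 nm absorbance ratio. Enzyme concentration was 150 nM, with 30 min reaction at room temperature.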
HttQ103 aggreg: inhibitors of mutant huntingtin aggregate formation in PC12 cells; PC12 HttQ103-GFP aggregates, Acumen cytometry, 40 h; Potency, µM (top dose mostly 46.1 µM), without a hit: at the top dose activity change, negative = inhibition, actives largely listed as inhibitors; actives 1.1% (n = 220,000); further: potency means the concentration at half of the fitted maximal effect; on the % scale 0 is the no-effect control and ±100 the full control effect; nearly all actives have a fitted effect of over 60% in size
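PC12 cells stably carrying ecdysone-inducible HTT exon 1 Q103–GFP were induced with tebufenozide (100 nM final) and treated with library compounds in titration. GFP aggregates in lysates were counted by laser scanning cytometry.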
PNC assembly inh: perinucleolar compartment assembly inhibition. PC3M PTB-GFP, PNC prevalence imaging, 16 h; hits give low values. activity change (PNC), negative = inhibition, % at 10 µM. actives 3.1% (n = 140,000);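 active means readout at or below -70, meaning at least 70% loss of cells showing the perinucleolar compartment, a nuclear body marking cancer cells; inconclusive means readout between -30 and a set limit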;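 further: plate controls were DMSO wells for no effect and camptothecin positive control wells for full effect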
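Compounds are pinned in duplicate onto adhered PC3M cells stably expressing GFP-tagged PTB and incubated 16 h at 37 C. Cells are then fixed, nuclei stained with Hoechst, and PNC-positive cells counted.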
HTT cytoprotect: protects HTT-Q103 PC12 cells, measured by ATP | PC12 HTT-Q103 induced, cytoprotection, ATP luminescence, 40 h | Potency, µM (doses to about 56.4 µM), for the others: cytoprotection (ATP increase), usual class: activators | actives 0.14% (n = 230,000) | AID 1471; further: potency means the concentration at half of the fitted maximal effect; % of control where 0% means no effect; nearly all actives have a fitted effect of over 45% in size
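PC12 cells stably carrying ecdysone-inducible Htt exon 1 (Q103)–GFP were induced with 100 nM tebufenozide (final) alongside library compounds in a dose series. Cytoprotection was scored as retained ATP by ATPlite luminescence.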
NPSR antagonist: neuropeptide S receptor (human) antagonism, cAMP. Q6W5P4. CHO-NPSR cells, cAMP TR-FRET, antagonist mode. actives 1% (n = 220,000). Potency, µM (series often up to 38.3 µM), inactives show at the top dose activity change, negative = inhibition, usual class: inhibitors. AID 1461; further: potency means the concentration at half of the fitted maximal effect; on the % scale 0 is the no-effect control and ±100 the full control effect; nearly all actives have a fitted effect of over 50% in size
Active calls of the source: *; ? = inconclusive; nt = no result given; [ ] = dose if it differs, or a comment. Unless noted, the call rests on the fitted dose curve; in most records, active means well fitted curve in the direction sought with a large enough effect; inconclusive means small, poorly fitted or top-dose-only effect, or another doubt; inactive means no such curve, though single readings can be large; an effect the other way counts as inactive or inconclusive.

SMILES	IMPase cell inh	ALOX12 inhib	HttQ103 aggreg	PNC assembly inh	HTT cytoprotect	NPSR antagonist
CN[C@H]1[C@H]2[C@H]3CCN2C[C@@H]1O3	nt	nt	nt	nt	4%	nt
C[C@@H]1CC[C@@]2(OC1)O[C@H]1[C@@H](O)[C@H]3[C@@H]4CC[C@H]5C[C@@H](O[C@@H]6O[C@H](CO)[C@H](O[C@@H]7O[C@H](CO)[C@@H](O)[C@H](O[C@@H]8OC[C@@H](O)[C@H](O)[C@H]8O)[C@H]7O[C@@H]7O[C@H](CO)[C@@H](O)[C@H](O[C@@H]8O[C@H](CO)[C@@H](O)[C@H](O)[C@H]8O)[C@H]7O)[C@H](O)[C@H]6O)[C@H](O)C[C@]5(C)[C@H]4CC[C@]3(C)[C@H]1[C@@H]2C	nt	-3%	nt	nt	-83%	nt
CC1=C(C(=O)OC(C)C)[C@]2(C(=O)N(CC(N)=O)c3ccccc32)C(C#N)=C(N)O1	-4	-4%	8%	-100*	14%[10 µM]	-4%[46.1 µM]
Cc1ccccc1N1C(=O)NC(=O)/C(=C\c2cc(Br)c(N3CCOCC3)o2)C1=O	-2	-1%	25%	-20	15%[10 µM]	13µM*
CC(C)=CCCC1(C)C=Cc2c(O)c3c(c(CC=C(C)C)c2O1)OC12C(CC4CC1C(C)(C)OC2(C/C=C(/C)C(=O)O)C4O)C3=O (centres undefined)	nt	-10%	nt	nt	3.2µM*	nt
CC12CN3CC(C)(CN(C1)C3c1cccs1)C2O (centres undefined)	6	2%	-9%	-107*	13%[0.074 µM]	-3%[46.1 µM]
C=CCOC(=O)C1=C(C)OC(N)=C(C#N)[C@@]12C(=O)N(CC(N)=O)c1ccccc12	6	-3%	12%	28	-11%	-5%[46.1 µM]
CCC(=O)c1cn(Cc2ccccc2)c2ccccc12	nt	nt	29%[9.22 µM]	nt	14%[10 µM]	36%
Cc1cc(CN(C)C)c(OC(=O)N(C)C)cc1C	7	2%	-9%	-122*	-10%[0.074 µM]	3%[46.1 µM]
CCOP(=S)(OCC)N1CCOCCOCCN(P(=S)(OCC)OCC)CCOCCOCC1	nt	nt	16%	nt	-32%[10 µM]	-39%
CCOC(=O)c1ccc(NC(c2ccc(N(C)C)cc2)P(=O)(OC(C)C)OC(C)C)cc1 (centres undefined)	nt	nt	-18%	nt	-29%	?
COc1ccccc1OCC#CCN1CCCCCC1	nt	nt	?	nt	5.6µM*	9%
CC(C)(O)[C@H]1[C@H]2OC(=O)[C@@H]1[C@]1(O)C[C@H]3O[C@]34C(=O)O[C@H]2[C@]14C (tested in a mixture with another compound)	-1	5%	nt	nt	11%[1.9 µM]	nt
O=C1NC(=O)N(Cc2ccc(F)cc2)C(=O)/C1=C\C=C\c1ccco1	nt	nt	12%[9.22 µM]	nt	3%[10 µM]	?
N[C@H](CCl)C(=O)O	-5	-3%	nt	nt	-2%[1.9 µM]	nt
CCCCN1C(=O)/C(=C/C=C/c2ccco2)C(=O)NC1=S	-6	?	21%	-88*	4%[10 µM]	-21%[46.1 µM]
O=C(Nc1ccc(Oc2ccc(Cl)cc2)c(Cl)c1)c1cc(I)cc(I)c1O	nt	nt	13µM*	nt	-54%	nt
COc1cccc(CN2CCCCC2c2cccnc2)c1 (centres undefined)	3	-4%	-21%	-83*	-9%	-15%[46.1 µM]
C[C@@H]1Cc2cc3c(cc2C(c2ccc(N)cc2)=NN1)OCO3	0	-2%	nt	nt	15%[1.9 µM]	nt
C/C(=N\NC(N)=S)C12CC3CC(CC(C3)C1)C2	7	?	-9%	43	3.2µM*	-13%[46.1 µM]
O=C(c1ccco1)c1cn(Cc2ccccc2Cl)c2ccccc12	2	-1%	1%	2	-20%	10µM*
Cc1ccccc1C(O)(Cc1ccccc1)C1CN2CCC1CC2 (centres undefined)	23	7%	-2%[9.22 µM]	19	3.2µM*	-4%[46.1 µM]
COC(=O)CSC1=NP(=S)(SCC(=O)OC)N2CCCC2=C1C#N (centres undefined)	-5	-9%	0%	-127*	-2%[0.074 µM]	4%[46.1 µM]
CCN(CC)C1=NC(=[N+](CC)CC)c2ccccc21	10	-7%	2.8µM*	-27	-50%	-1%[46.1 µM]
Cc1c(N=Cc2c(O)n(Cc3ccco3)c(=O)[nH]c2=O)c(=O)n(-c2ccccc2)n1C	25	4%	17%	-82*	18%[10 µM]	-2%[46.1 µM]
SMILES	IMPase cell inh	ALOX12 inhib	HttQ103 aggreg	PNC assembly inh	HTT cytoprotect	NPSR antagonist
C[C@@H](O)CN(CCN(C[C@@H](C)O)C[C@@H](C)O)C[C@@H](C)O.O=[N+]([O-])O.[Cu]	nt	?	nt	nt	-17%[10 µM]	nt
[N-]=[N+]=NCC(=O)c1c[nH]c(=O)[nH]c1=O	nt	0%[11.4 µM]	nt	nt	9%[10 µM]	nt
c1ccc2c(c1)CC1CNCc3cccc(c31)S2 (centres undefined)	nt	0%	-21%	-117*	15%[10 µM]	?
Cn1c(O)c(C=NC2CC3CCC2(C)C3(C)C)c(=O)[nH]c1=O (centres undefined)	1	1%	-17%	-1	-27%	-7%[46.1 µM]
C[C@@]12CC[C@H]3[C@H](CCC4=CC(=O)CC[C@H]43)[C@H]1CC[C@H]2OC1(O)C(=O)c2ccccc2C1=O	nt	-10%[11.4 µM]	nt	nt	7%[10 µM]	nt
CCC(=Nc1cc(OC)ccc1OC)c1c(O)[nH]c(=O)[nH]c1=O	8	0%	-5%	48	-4%	-9%[46.1 µM]
CC(=O)c1ccc(-c2ccccc2)cc1	nt	1%	-9%	-88*	-10%[10 µM]	42%
CN1CCN(c2ccc([N+](=O)[O-])c3[nH]o[n+](=O)c23)CC1	nt	1%[11.4 µM]	nt	nt	-93%[10 µM]	nt
CN[C@H]1C[C@H]2O[C@@](C)([C@H]1OC)n1c3ccccc3c3c4c(c5c6ccccc6n2c5c31)C(=O)NC4	nt	7%	3%	-115*	nt	6.3µM*
CC[C@H]1CN2CC[C@@H]1C[C@@H]2[C@H](O)c1ccnc2ccccc12	nt	nt	nt	nt	-9%	nt
Cc1cc(C)cc(N2C(=O)NC(=O)/C(=C\C=C\c3ccco3)C2=O)c1	nt	-28%	?	51	11%[10 µM]	10µM*
C=CCc1cc(C=C2C(=O)N(C)C(=O)N(C)C2=O)cc(OCC)c1OCc1ccccc1	nt	-5%	0%	-114*	nt	-35%
CCN1C[C@@]2(COC)[C@H](O)C[C@H](OC)[C@@]34[C@@H]5C[C@@]6(O)[C@H](OC(=O)c7ccccc7)[C@H]5[C@@](OC(C)=O)([C@H]([C@@H](OC)[C@H]23)[C@H]14)[C@H](O)[C@@H]6OC	nt	nt	nt	nt	-7%	nt
CC/C(=C\C=C\[C@@H]1C=C[C@@H]2CCC[C@H]2[C@@H]1C(=O)c1ccc[nH]1)[C@@H]1O[C@@H]([C@@H](C)C(=O)O)CC[C@@H]1C	-2	-15%	11µM*	203	-35%[10 µM]	10%[46.1 µM]
CC(C)c1ccc(N2C(=O)NC(=O)/C(=C/C=C/c3ccco3)C2=O)cc1	nt	-26%	?	19	nt	6.3µM*
C[C@@H]1[C@H]2C=C[C@@H]1[C@@H](c1c3ccc(=O)c(O)c-3oc3c(O)c(O)ccc13)[C@@H]2C(=O)O	nt	-23%[11.4 µM]	nt	nt	-5%[10 µM]	nt
OC[C@H]1CCCN2CCCC[C@@H]12	nt	nt	nt	nt	8%	nt
CCCCCc1nc2ccccc2c(=O)n1-c1ccc(C)cc1	6	nt	nt	nt	nt	nt
COc1ccc(CN2CCCCC2c2cccnc2)cc1C (centres undefined)	9	-1%	4%	34	7%	-16%[46.1 µM]
COc1ccc(OC(=O)N(C)C)c(CN(C)C)c1	6	0%	6%	56	13%	7%[46.1 µM]
Oc1cccc[c]1[Hg][Cl]	nt	nt	8.9µM*	nt	-99%	nt
Cc1ccccc1CN1CCN(C(=O)Cc2ccccc2)CC1	nt	nt	nt	nt	nt	-2%
O=C(Cc1ccccc1)N1CCN(Cc2ccccn2)CC1	-11	-5%	-10%	-84*	4%[10 µM]	-8%[46.1 µM]
Cc1cccc(N2C(=O)NC(=O)/C(=C\c3cc(C)n(-c4sc5c(c4C#N)CCCC5)c3C)C2=O)c1C	-3	?	5µM*	17	2%[10 µM]	5%
